Consider 8 compounds from PubChem BioAssay (Tox21).

Records with an inconclusive call do not appear. Calls of active or inactive are those of the source. Unless noted, calls follow the shape of the dose curve; as a rule, active = well fitted curve in the direction sought with a large enough effect in the repeat runs; inconclusive = weak or mixed curves; inactive = no such curve, though single readings can be large; an effect the other way counts as inactive or inconclusive.

Test [1] in a line: qHTS assay to identify small molecule antagonists of the estrogen receptor alpha (ER-alpha) signaling pathway using the BG1 cell line in the presence of 0.1 nM 17-beta-estradiol - cell viability counter screen (AID 1259241). Also: nearly all actives have a fitted effect of over 40% in size. Put shortly: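 VM7Luc4E2 cells (endogenous full-length ER-alpha, 4xERE-luciferase), cultured 5 days in charcoal-stripped serum, exposed to compounds with 0.1 nM 17beta-estradiol (final) for 22 hr at 37C. Viability read in same wells as live-cell protease fluorescence after 30 min.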

A short description of test [2]: qHTS assay to identify small molecule antagonists of the androgen receptor (AR) signaling pathway using the MDA cell line in the presence of 0.5 nM R1881 - cell viability counter screen (AID 1259242). Also: nearly all actives have a fitted effect of over 45% in size. In a few lines:
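Human breast carcinoma MDA-kb2 cells, cultured without CO2, receive compounds alongside 0.5 nM (final) R1881 agonist. After 16 hr at 37C, viability is taken as live-cell protease signal.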

Test [3] deals with Estrogen receptor (Homo sapiens) (UniProt P03372). Briefly: qHTS assay to identify small molecule antagonists of the estrogen receptor alpha (ER-alpha) signaling pathway using the BG1 cell line in the presence of 0.1 nM 17-beta-estradiol (AID 1259244). Also: nearly all actives have a fitted effect of over 50% in size. Also: potency is read from the fitted curve at half-maximal effect. In a few lines:
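Seeding of stripped-serum-adapted VM7Luc4E2 cells, 24 h attachment, compound transfer, then 0.1 nM final 17beta-estradiol; after 22 h incubation, ONE-Glo reagent and luminescence reading.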

Test [4] can be described thus: qHTS assay to identify small molecule HDAC inhibitors (AID 1259364).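 Also: wild-type HCT-116 cells with endogenous class I/II HDAC activity; top concentration of the series differs between compounds; nearly all actives have a fitted effect of over 45% in size.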 Put shortly: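 After a 2 hr compound incubation (37C, 5% CO2), HCT-116 cells seeded at 1,500/well the day before received HDAC-Glo reagent; signal read as luminescence after 30 min at room temperature.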
Test [5] in a line: qHTS assay to identify small molecule HDAC inhibitors - cell viability counter screen (AID 1259365). Also: series mostly up to about 92 µM; nearly all actives have a fitted effect of over 50% in size. In a few lines: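 Wild-type HCT-116 cells, 1,500/well, cultured overnight, then compound-treated 2 h at 37 C. Viability measured as ATP luminescence with CellTiter-Glo after 30 min at room temperature.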
Test [6] is described as follows: qHTS assay to identify small molecule agonists of the sonic hedgehog signaling (Shh) pathway - cell viability counter screen (AID 1259366). Also: nearly all actives have a fitted effect of over 50% in size. Also: potency is read from the fitted curve at half-maximal effect. In a few lines: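 NIH/3T3-derived Gli1-Luc reporter cells, 2,000 per well, received compound after 4 h and were treated about 23 h at 37C. Viability measured in the same wells by CellTiter-Fluor fluorescence after 1 h.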
Test [7] can be described thus: qHTS assay to identify small molecule antagonists of the sonic hedgehog signaling (Shh) pathway - cell viability counter screen (AID 1259367). Also: nearly all actives have a fitted effect of over 55% in size. Also: potency is read from the fitted curve at half-maximal effect. Put shortly: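 Tox21 library chemicals were tested on a Gli1-Luc NIH/3T3 clone (2,000 cells/well) stimulated by conditioned medium; viability was quantified as fluorescence from CellTiter-Fluor reagent added at 23 hr.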
Test [8] is described as follows: qHTS assay to identify small molecule antagonists of the sonic hedgehog signaling (Shh) pathway (AID 1259369; calls by dose curve; also: nearly all actives have a fitted effect of over 45% in size). Put shortly: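 Gli1 transcriptional reporter (firefly Luc) in NIH/3T3 background, conditioned-medium activated. 24hr exposure, luminescence endpoint.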
A short description of test [9]: qHTS assay to identify small molecule agonists of the androgen receptor (AR) signaling pathway in the presence of an antagonist - cell viability counter screen (AID 1259379).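 Also: MDA-kb2 human breast cancer cells carrying an MMTV luciferase reporter; series mostly up to about 92 µM; nearly all actives have a fitted effect of over 25% in size.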 In a few lines: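 Counter screen for cell viability run in parallel with the AR agonist-mode luciferase assay. MDA-kb2 cells were co-treated with nilutamide (3.0uM final) and compounds, then incubated 16 hr at 37C, and CellTiter-Fluor fluorescence was measured.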

Test [10] can be described thus: qHTS assay to identify small molecule agonists of the estrogen receptor beta (ER-beta) signaling pathway - cell viability counter screen (AID 1259380). Also: nearly all actives have a fitted effect of over 30% in size. Put shortly:
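In this qHTS counter screen, HEK293T cells carrying an ER-beta/UAS beta-lactamase reporter, grown in 2% charcoal-stripped FBS, received compound for 16 hr; ATP-based CellTiter-Glo luminescence was then read after 30 min at room temperature.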

Test [11] can be described thus: qHTS assay to identify small molecule antagonists of the estrogen receptor beta (ER-beta) signaling pathway - cell viability counter screen (AID 1259382). Also: series mostly up to about 92 µM; nearly all actives have a fitted effect of over 55% in size. Put shortly:
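HEK293T ER-beta-UAS-bla, 2% charcoal-stripped FBS; compounds + 1nM E2 16 hr 37C; CellTiter-Glo luminescence, 30 min RT.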

Test [12] concerns the target Estrogen receptor (Homo sapiens) (UniProt P03372). Briefly: qHTS assay to identify small molecule agonists of the estrogen receptor alpha (ER-alpha) signaling pathway in the presence of an antagonist (AID 1259383; calls by dose curve; also: top concentration of the series differs between compounds; nearly all actives have a fitted effect of over 15% in size). In a few lines:
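ER-alpha agonism measured under antagonist challenge: 10.0nM ICI-182,780 (final) plus compound, 15 concentrations, 22hr, VM7Luc4E2 ERE-luciferase cells. Read by luminescence.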

A short description of test [13]: qHTS assay to identify small molecule agonists or antagonists of the thyroid stimulating hormone receptor (TSHR) signaling pathway - wild type cell line counter screen (AID 1259384; calls by dose curve; also: potency is read from the fitted curve at half-maximal effect). In a few lines: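 Wild-type Hek293 cells, 800/well, 18 h at 37C, then compound with Ro20-1724 for 30 min RT. cAMP by HTRF (cAMP-d2/anti-cAMP cryptate), 1 h RT, fluorescence read. 15 concentrations, triplicates.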

For test [14], the target named is Thyrotropin receptor (Homo sapiens) (UniProt P16473). Kind of test: qHTS assay to identify small molecule antagonists of the thyroid stimulating hormone receptor (TSHR) signaling pathway (AID 1259385; calls by dose curve; also: nearly all actives have a fitted effect of over 20% in size). In a few lines: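 TSHR-HEK293 cells (800/well) plated 18 h, then compounds with Ro20-1724 and TSH at 1.5 ng/mL final, 30 min at room temperature. cAMP quantified by HTRF (cAMP-d2/anti-cAMP-cryptate, 1 h); 15 concentrations in triplicate.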
Sequence of Thyrotropin receptor (Homo sapiens) (P16473 whole entry, looked up): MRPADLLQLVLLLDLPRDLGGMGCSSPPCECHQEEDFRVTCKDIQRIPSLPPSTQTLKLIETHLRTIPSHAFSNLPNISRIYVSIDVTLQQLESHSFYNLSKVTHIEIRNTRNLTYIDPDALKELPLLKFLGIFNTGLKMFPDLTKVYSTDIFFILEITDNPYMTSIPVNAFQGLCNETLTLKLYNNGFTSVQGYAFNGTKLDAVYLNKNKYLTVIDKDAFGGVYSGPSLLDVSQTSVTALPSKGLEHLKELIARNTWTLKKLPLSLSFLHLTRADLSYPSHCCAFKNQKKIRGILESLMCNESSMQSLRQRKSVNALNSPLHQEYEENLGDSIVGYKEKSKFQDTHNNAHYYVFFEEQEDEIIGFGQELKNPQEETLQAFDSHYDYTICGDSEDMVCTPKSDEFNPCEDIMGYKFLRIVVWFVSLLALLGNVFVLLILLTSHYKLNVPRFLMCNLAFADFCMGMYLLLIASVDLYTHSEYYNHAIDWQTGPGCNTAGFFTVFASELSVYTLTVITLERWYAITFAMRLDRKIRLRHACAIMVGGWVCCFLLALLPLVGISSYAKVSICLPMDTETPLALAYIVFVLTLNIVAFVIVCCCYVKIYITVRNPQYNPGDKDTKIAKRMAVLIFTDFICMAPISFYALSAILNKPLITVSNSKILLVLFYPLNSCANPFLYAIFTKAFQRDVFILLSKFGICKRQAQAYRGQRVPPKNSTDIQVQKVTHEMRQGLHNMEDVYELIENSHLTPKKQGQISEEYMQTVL

A short description of test [15]: qHTS assay to identify small molecule agonists of the estrogen receptor alpha (ER-alpha) signaling pathway in the presence of an antagonist - cell viability counter screen (AID 1259386). Also: series mostly up to about 92 µM; nearly all actives have a fitted effect of over 30% in size. In a few lines:
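Steps: 5-day stripped-FBS culture; seed and incubate 24hr; add ICI-182,780 (10.0nM final); pin 15-point compound titration; incubate 22hr at 37C; add CellTiter-Fluor at 21hr; read fluorescence.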

Test [16] in a line: qHTS assay to identify small molecule agonists of the sonic hedgehog signaling (Shh) pathway (AID 1259368; calls by dose curve;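 also: NIH/3T3-derived 3T3Gli1-Luc cells carrying a stable Gli1-driven firefly luciferase reporter; series mostly up to about 92 µM; nearly all actives have a fitted effect of over 15% in size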). In a few lines:
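Stable NIH/3T3 Gli1-Luc reporter clone; 24 hr cpd exposure after a 4 hr settling period; luminescence endpoint.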

Test [17] addresses Estrogen receptor beta (Homo sapiens) (UniProt Q92731). Briefly: qHTS assay to identify small molecule antagonists of the estrogen receptor beta (ER-beta) signaling pathway (AID 1259378; active = well fitted inhibition curve with a large enough effect in the signal ratio in the repeat runs, not every such curve was filed as active; the % refers to the signal ratio). In a few lines: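 ER-beta-UAS-bla HEK293T cells in 2% charcoal-stripped FBS medium treated with compound plus 1nM final 17-beta-estradiol for 16 hr at 37C. Beta-lactamase reporter read by FRET substrate fluorescence after 2 hours at room temperature.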

Test [18] has the same target. Briefly: qHTS assay to identify small molecule agonists of the estrogen receptor beta (ER-beta) signaling pathway (AID 1259377; active = well fitted activation curve with a large enough effect in the signal ratio in the repeat runs, not every such curve was filed as active; the % refers to the signal ratio). Put shortly:
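ER-beta-UAS-bla HEK293T cells in medium with 2% charcoal-stripped FBS were exposed to compounds for 16 h at 37C. Beta-lactamase reporter activity was read as fluorescence after 2 h with LiveBLAzer B/G FRET substrate at room temperature.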

Sequence of Estrogen receptor (Homo sapiens) (P03372 whole entry, looked up): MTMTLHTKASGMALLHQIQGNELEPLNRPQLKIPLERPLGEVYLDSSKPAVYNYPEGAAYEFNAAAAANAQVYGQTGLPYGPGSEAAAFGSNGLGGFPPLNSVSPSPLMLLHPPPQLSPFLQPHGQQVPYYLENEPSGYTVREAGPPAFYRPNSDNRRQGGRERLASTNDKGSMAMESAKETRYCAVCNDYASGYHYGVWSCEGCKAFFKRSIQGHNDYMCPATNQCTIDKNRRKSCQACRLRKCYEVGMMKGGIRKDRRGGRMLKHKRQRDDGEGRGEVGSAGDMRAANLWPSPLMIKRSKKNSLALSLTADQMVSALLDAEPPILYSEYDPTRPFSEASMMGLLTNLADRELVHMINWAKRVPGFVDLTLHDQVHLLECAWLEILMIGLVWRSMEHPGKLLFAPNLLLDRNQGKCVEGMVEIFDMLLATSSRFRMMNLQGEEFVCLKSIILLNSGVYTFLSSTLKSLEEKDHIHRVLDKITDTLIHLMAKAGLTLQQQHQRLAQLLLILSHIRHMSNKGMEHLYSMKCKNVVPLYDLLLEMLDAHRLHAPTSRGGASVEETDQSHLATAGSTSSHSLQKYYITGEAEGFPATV
Sequence of Estrogen receptor beta (Homo sapiens) (Q92731 whole entry, looked up): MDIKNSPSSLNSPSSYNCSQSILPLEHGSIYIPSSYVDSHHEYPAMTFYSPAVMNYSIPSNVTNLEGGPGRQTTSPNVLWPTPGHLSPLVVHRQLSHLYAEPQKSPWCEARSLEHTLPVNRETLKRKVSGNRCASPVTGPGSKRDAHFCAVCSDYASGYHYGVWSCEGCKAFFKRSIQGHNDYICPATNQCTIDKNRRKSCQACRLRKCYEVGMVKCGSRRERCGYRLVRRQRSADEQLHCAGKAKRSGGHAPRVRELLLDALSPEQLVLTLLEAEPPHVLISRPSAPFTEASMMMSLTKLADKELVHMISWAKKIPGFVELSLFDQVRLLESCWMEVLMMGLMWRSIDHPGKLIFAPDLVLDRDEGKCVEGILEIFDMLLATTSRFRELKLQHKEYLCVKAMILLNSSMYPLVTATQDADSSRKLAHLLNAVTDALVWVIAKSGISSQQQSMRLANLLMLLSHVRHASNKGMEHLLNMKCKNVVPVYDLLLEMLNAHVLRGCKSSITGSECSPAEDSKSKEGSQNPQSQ

Consider `CC(Cc1ccc(O)cc1)NCC(O)c1cc(O)cc(O)c1` (configuration not stated), for which the Potency result in [1], in test [2], in test [3], in [4], in test [5] and in test [8] was “inactive” in each case. Besides, the Potency entry in [9], in test [10], in [11], in [12], in test [14] and in test [15] was “inactive” each time. Besides, the Potency in [6] is 8.41 µM (active); in [7], 10.6 µM (active); in [13], 0.668 µM (active).
As for `Cc1ccc2cc3c(ccc4ccccc43)c3c2c1CC3`, the Potency entry in test [1], in test [2], in test [4], in test [5], in test [6] and in test [7] was “inactive” each time. The Potency entry in test [16], in test [8], in [17], in test [9], in [10] and in test [11] was “inactive” in each case. Moreover, the Potency entry in [12], in [13], in test [14] and in test [15] was “inactive” each time. The Potency in [3] was 0.546 µM (active).
In the case of `Cc1cnc2c(C(=O)O)c(Cl)ccc2c1`, the Potency result in test [1], in [2], in test [3], in test [4], in [5] and in [6] was “inactive” in each case. Also, the Potency entry in [7], in test [16], in test [8], in [18], in test [17] and in [9] was “inactive” in each case. The Potency result in [10], in test [11], in [12] and in test [15] was “inactive” each time.
Regarding `CN`, the Potency result in test [1], in [2], in [4], in test [5], in test [6] and in test [7] was “inactive” each time. Also, the Potency entry in test [16], in test [8], in test [9], in [10], in test [11] and in [13] was “inactive” in each case. Also, the Potency entry in test [14] and in test [15] was “inactive” throughout.
Take `Cc1cccc(Cc2cnc[nH]2)c1C`: the Potency result in test [1], in [2], in test [4], in test [5], in test [6] and in [7] was “inactive” in each case. For the same compound, the Potency result in test [16], in test [8], in test [18], in test [9], in [10] and in [11] was “inactive” each time. Moreover, the Potency entry in [12], in [13], in test [14] and in test [15] was “inactive” throughout.
Consider `C#CCO`, for which the Potency result in [1], in test [2], in [4], in test [5], in test [6] and in [7] was “inactive” in each case. Further, the Potency result in [16], in test [8], in test [18], in test [17], in test [10] and in test [11] was “inactive” throughout. In addition, the Potency entry in test [12], in test [13] and in [15] was “inactive” in each case.
`CSC(C)(C)/C=N/O`: the Potency result in test [1], in test [2], in [3], in test [4], in [6] and in test [7] was “inactive” each time. Further, the Potency result in test [16], in test [8], in [9], in [11], in test [12] and in test [13] was “inactive” in each case. Also, the Potency entry in test [14] and in test [15] was “inactive” in each case.
In the case of `COC(=O)c1ccccc1S(=O)(=O)NC(=O)Nc1nc(C)nc(OC)n1`, the Potency result in test [1], in test [2], in test [4], in [5], in test [6] and in [7] was “inactive” throughout. In addition, the Potency result in test [16], in test [8], in test [18], in test [17], in test [10] and in test [11] was “inactive” each time. In addition, the Potency entry in test [13], in test [14] and in test [15] was “inactive” each time.
